{
  "source": "PubChem BioAssay AID488913",
  "about": "(National Center for Advancing Translational Sciences (NCATS), 2010)",
  "note": "Records with an inconclusive call do not appear. Activity calls are given as the source filed them. Calls come from the whole dose curve; as a rule, active = well fitted inhibition curve with a large enough effect; inconclusive = small, poorly fitted or top-dose-only effect, or effect the other way; inactive = no such curve, though single readings can be large or run the other way.",
  "data": [
    {"assay": "Confirmation Concentration-Response Assay for lipid storage modulators: for probe SAR", "conditions": "Drosophila S3 cells, BODIPY lipid droplet fluorescence, 18-24 h; series mostly up to 46.1 µM", "method_in_brief": "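Cells (5,000/well) received compound plus 1 µL of 400 µM oleic acid and were incubated 18–24 h at 24 °C. Lipid droplets were stained with BODIPY 493/503 and cells counted with CellTracker Red by laser-scanning cytometry. Percent activity was relative to 20 µM Triacsin C (100% inhibition).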", "values": [
      {"compound": "CCOc1ccc(CCNC(=O)c2cc3sccc3n2CCc2ccccc2)cc1OCC", "Potency": "28.1 nM (active)"},
      {"compound": "CC(C)(C)OC(=O)N1CCCCC1C(=O)NC1CCCc2c1cnn2-c1ccc(F)cc1F", "note": "(stereo not drawn)", "Potency": "inactive"},
      {"compound": "CCOC(=O)C1CCN(C(=O)C2(NC(=O)Nc3ccccc3Cl)CCC2)CC1", "Potency": "2810 nM (active)"},
      {"compound": "O=C(NCCc1ccc2c(c1)OCO2)c1cc2sccc2n1Cc1ccccc1", "Potency": "inactive"},
      {"compound": "CCn1c(C(=O)NCCc2ccc(OC)c(OC)c2)cc2sc(Cl)cc21", "Potency": "9710 nM (active)"},
      {"compound": "CCOC(=O)C1CCN(C(=O)C2(NC(=O)NCc3ccccc3)CCCCC2)CC1", "Potency": "4450 nM (active)"},
      {"compound": "O=C(NC1CCCc2c1cnn2-c1ccc(F)cc1F)c1cccc(Cn2cccn2)c1", "note": "(stereo not drawn)", "Potency": "125 nM (active)"},
      {"compound": "CCOc1ccc(CCNC(=O)c2cccs2)cc1OCC", "Potency": "inactive"},
      {"compound": "O=C(NC1CCCc2c1cnn2-c1ccc(F)cc1F)c1cnsn1", "note": "(stereo not drawn)", "Potency": "499 nM (active)"},
      {"compound": "CCOc1ccc(CCNC(=O)c2cc3sccc3n2CC=C(C)C)cc1OCC", "Potency": "79.1 nM (active)"},
      {"compound": "Cc1nc(SC(C)C(=O)Nc2nc(-c3ccccc3)cs2)n(CC2CCCO2)c1C", "note": "(stereo not drawn)", "Potency": "4450 nM (active)"},
      {"compound": "COc1ccc(NC(=S)N2CCN(c3cccc(Cl)c3)CC2)c(OC)c1", "Potency": "inactive"},
      {"compound": "CC(=O)NCc1ccc(-c2csc(NC(=O)Cc3cccs3)n2)cc1", "Potency": "inactive"},
      {"compound": "CCOc1ccc(CCNC(=O)CN(C)C)cc1OCC", "Potency": "inactive"},
      {"compound": "CCOc1ccc(CCNC(=O)c2cccc(C(=O)c3ccccc3)c2)cc1OCC", "Potency": "15800 nM (active)"},
      {"compound": "CC1=C(C(=O)NC2CCCc3c2cnn3-c2ccc(F)cc2F)OCCO1", "note": "(stereo not drawn)", "Potency": "15.8 nM (active)"},
      {"compound": "O=C(CSc1nnc(NCc2ccccc2)s1)Nc1nc(-c2ccc(F)c(F)c2)cs1", "Potency": "1250 nM (active)"},
      {"compound": "O=C(NC1CCCc2c1cnn2-c1ccc(F)cc1F)c1ccc[n+]([O-])c1", "note": "(stereo not drawn)", "Potency": "inactive"},
      {"compound": "O=C(CSc1nnc(NCc2ccccc2)s1)Nc1nc(-c2cccc(Br)c2)cs1", "Potency": "1250 nM (active)"},
      {"compound": "COc1ccc(-n2ncc3c2CCCC3NC(=O)c2cnc(C)cn2)cc1", "note": "(stereo not drawn)", "Potency": "1580 nM (active)"},
      {"compound": "Cc1ccc(C)c(-c2csc(NC(=O)CSc3nnc(Nc4ccc(OC(F)(F)F)cc4)s3)n2)c1", "Potency": "inactive"},
      {"compound": "O=C(O)CCc1ccc(NCc2cccc(Oc3ccccc3)c2)cc1", "Potency": "inactive"},
      {"compound": "CCOc1ccc(CCNC(=O)c2cc3sccc3n2Cc2cccc(C)c2)cc1OCC", "Potency": "4 nM (active)"}
    ]}
  ]
}
